The results in this text go back to PubChem BioAssay (NCI).

Test systems include K-562 leukemia; MALME-3M melanoma; MDA-MB-231 breast; RXF 393 renal; SF-268 CNS; SF-295 CNS; SF-539 CNS; UACC-257 melanoma; M14 melanoma; HCT-15 colon; HT29 colon; SNB-75 CNS; SNB-19 CNS; U251 CNS; PC-3 prostate; SK-MEL-5 melanoma; UACC-62 melanoma; LOX IMVI melanoma; SK-MEL-28 melanoma; SK-MEL-2 melanoma.
Common to all, as to assay: NCI-60 one-dose screen, 48 h (100 = growth as untreated, 0 = no growth, -100 = all killed)
Holding throughout (conditions): 10 µM

The structures appear in SMILES notation. About 83,000 compounds went through this panel and 20% of them were active in at least one assay; those are over-represented in the sample as a whole.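 Step 1: grow cells in 96-well plates. Step 2: add test compound at a single concentration. Step 3: incubate 48 h. Step 4: record percent growth.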 Unmarked numbers belong to inactive results. Calls of active or inactive are those of the source. The calls were made as follows: active = growth percent below 10; inactive = the rest.

Take `O=C(Nc1nc(-c2ccccc2Cl)cs1)c1cc(-c2ccc(Cl)cc2)nc2ccc(Cl)cc12`: the growth in the assay on K-562 leukemia is 14.8%; in the assay on MALME-3M melanoma it was 41.5%; in the assay on MDA-MB-231 breast, 22%; with RXF 393 renal, 88.8%; with SF-268 CNS it was 28.3%; in the assay with SF-295 CNS, 89.4%. Also, the growth with SF-539 CNS was -5.27% (active); in the assay with UACC-257 melanoma it was 66.8%; in the assay on M14 melanoma, -2.68% (active); in the assay with HCT-15 colon, 8.89% (active); in the assay on HT29 colon, 6.1% (active); in the assay with SNB-75 CNS, 20.6%. In addition, the growth in the assay on SNB-19 CNS was 39%; with U251 CNS it was 12.5%; in the assay on PC-3 prostate, 20.8%; in the assay on SK-MEL-5 melanoma, -25.4% (active); in the assay on UACC-62 melanoma, 37.5%; in the assay on LOX IMVI melanoma, 15%. Moreover, the growth is 53.5% with SK-MEL-28 melanoma and 10.7% in the assay on SK-MEL-2 melanoma.

For the molecule `C=C1c2c(C)nn(-c3ccc(OC)cc3)c2N(C)C23C[C@@H]1C1(C)c4c(C)nn(-c5ccc(OC)cc5)c4N(C)C(C)(C[C@H]12)C3` (stereo not given in full), the growth with K-562 leukemia is 15.5%; with MALME-3M melanoma it was 53.9%; with MDA-MB-231 breast, 39.7%; in the assay with RXF 393 renal it was 67.9%; with SF-268 CNS, 36.8%; in the assay with SF-295 CNS, 101%. The growth in the assay with SF-539 CNS was 62.5%; in the assay on UACC-257 melanoma, 26.8%; in the assay with M14 melanoma it was 40%; in the assay with HCT-15 colon, 26.3%; in the assay on HT29 colon, 19.4%; with SNB-75 CNS it was 59.6%. Also, the growth was 46.8% in the assay with SNB-19 CNS; 32.1% in the assay with U251 CNS; -4.74% (active) with PC-3 prostate; 16.1% in the assay on SK-MEL-5 melanoma; 26.9% with UACC-62 melanoma; 18.4% with LOX IMVI melanoma. Further, the results for the growth in the assay on SK-MEL-28 melanoma and with SK-MEL-2 melanoma were 56.8% and 37.2%, respectively.

On to `O=[P@@]1(c2ccccc2)O[C@H](COCc2ccccc2)[C@@H](OCc2ccccc2)[C@H](OCc2ccccc2)[C@H]1O`, for which the growth was 93.9% in the assay with K-562 leukemia; 109% in the assay on MALME-3M melanoma; 73.2% in the assay on MDA-MB-231 breast; 50% with RXF 393 renal; 43.6% in the assay on SF-268 CNS; -24.9% (active) in the assay on SF-295 CNS. Besides, the growth was 58.1% in the assay on SF-539 CNS; 88.4% in the assay on UACC-257 melanoma; 102% with M14 melanoma; 94.2% in the assay with HCT-15 colon; 90.8% in the assay with HT29 colon; -12.1% (active) in the assay with SNB-75 CNS. The growth is 55.3% in the assay with SNB-19 CNS; 39.4% in the assay on U251 CNS; 78.7% in the assay with PC-3 prostate; 73% with SK-MEL-5 melanoma; 50.8% with UACC-62 melanoma; 95.7% in the assay with LOX IMVI melanoma. For the same molecule, the growth was 97% with SK-MEL-28 melanoma and 67.2% in the assay with SK-MEL-2 melanoma.

`Nc1c(C(=O)Nc2ccccc2)sc2nc3c(cc12)C(O)CCC3` (stereo not given): the growth is 11.1% in the assay with K-562 leukemia; 87.4% in the assay with MALME-3M melanoma; 32.8% with MDA-MB-231 breast; -6.4% (active) in the assay on RXF 393 renal; 46.4% in the assay on SF-268 CNS; 8.61% (active) in the assay with SF-295 CNS. Besides, the growth was -5.31% (active) in the assay with SF-539 CNS; 71.1% in the assay with UACC-257 melanoma; 22.1% with M14 melanoma; 23.5% in the assay with HCT-15 colon; 6.61% (active) in the assay on HT29 colon; 36.6% in the assay with SNB-75 CNS. For the same molecule, the growth in the assay on SNB-19 CNS was 58.6%; with U251 CNS, 23.9%; in the assay with PC-3 prostate, 31.8%; in the assay on SK-MEL-5 melanoma, 42.4%; with UACC-62 melanoma, 55.4%; in the assay with LOX IMVI melanoma, 47.5%. Also, the values for the growth in the assay with SK-MEL-28 melanoma and in the assay with SK-MEL-2 melanoma were 62.6% and 37.8%, respectively.

Take `COc1ccc(Nc2ncnc3c2c(SC)nn3-c2ccccc2)cc1`: the growth in the assay on K-562 leukemia is 94%; with MALME-3M melanoma, 93%; in the assay on MDA-MB-231 breast, 93.4%; with RXF 393 renal, 81.3%; in the assay with SF-268 CNS, 95.1%; with SF-295 CNS, 88.7%. The growth in the assay with SF-539 CNS is 99.3%; in the assay on UACC-257 melanoma, 106%; in the assay on M14 melanoma it was 94.4%; with HCT-15 colon, 89.2%; with HT29 colon, 87.2%; in the assay on SNB-75 CNS, 65.8%. Also, the growth was 91.6% in the assay with SNB-19 CNS; 84.1% in the assay with U251 CNS; 70.4% in the assay with PC-3 prostate; 94.8% with SK-MEL-5 melanoma; 86.4% in the assay with UACC-62 melanoma; 92.7% with LOX IMVI melanoma. In addition, the growth was 99.1% in the assay with SK-MEL-28 melanoma and 86.8% with SK-MEL-2 melanoma.

For the molecule `COc1ccc(Cl)cc1-n1nnc(-c2nc3ccccc3[nH]2)c1N`, the growth in the assay with K-562 leukemia was 94.5%; in the assay with MALME-3M melanoma, 63.8%; in the assay on MDA-MB-231 breast, 86.1%; in the assay with RXF 393 renal, 74.2%; with SF-268 CNS, 62.6%; in the assay with SF-295 CNS it was 58.7%. Besides, the growth is 91.6% with SF-539 CNS; 95.4% in the assay with UACC-257 melanoma; 89.3% with M14 melanoma; 94.1% in the assay with HCT-15 colon; 47.2% with HT29 colon; 32.5% in the assay on SNB-75 CNS. For the same molecule, the growth in the assay with SNB-19 CNS is 77%; with U251 CNS it was 53.2%; in the assay with PC-3 prostate it was 89.2%; in the assay on SK-MEL-5 melanoma it was 95.9%; with UACC-62 melanoma, 104%; in the assay with LOX IMVI melanoma, 77.4%. For the same molecule, the results for the growth in the assay with SK-MEL-28 melanoma and with SK-MEL-2 melanoma were 100% and 93.2%, respectively.

As to `O=C1Nc2ccc(Cl)cc2/C1=C\c1c(-c2ccc(Cl)cc2)nc2sc(C3CC3)nn12`, the growth was 76.1% in the assay on K-562 leukemia; 42% in the assay with MALME-3M melanoma; 43.7% in the assay on MDA-MB-231 breast; 21.1% with RXF 393 renal; 34% in the assay with SF-268 CNS; 41.4% in the assay on SF-295 CNS. Also, the growth in the assay with SF-539 CNS is 8.81% (active); with UACC-257 melanoma it was 63.2%; with M14 melanoma it was 74.2%; with HCT-15 colon, 77.6%; in the assay with HT29 colon, 61.8%; in the assay with SNB-75 CNS, 11.3%. In addition, the growth was 74.3% in the assay on SNB-19 CNS; 52.6% with U251 CNS; 75.6% in the assay with PC-3 prostate; 72% with SK-MEL-5 melanoma; 38.4% in the assay with UACC-62 melanoma; 26% in the assay on LOX IMVI melanoma. In addition, the growth in the assay on SK-MEL-28 melanoma was 46%; in the assay with SK-MEL-2 melanoma, 103%.
